Inconclusive results are not listed. Active and inactive are the calls of the source. Rule for the calls: active = hit-call score of the fitted dose curve at least 0.9, where 1 is the maximum; inconclusive = response in the unintended direction; inactive = score below 0.9.

What is called AC50 is the midpoint of the concentration-response curve, whichever way the signal moves.

Sequence of human Retinoid X Receptor beta (RXRb), RXRB (gene 6257) (P28702 whole entry, looked up): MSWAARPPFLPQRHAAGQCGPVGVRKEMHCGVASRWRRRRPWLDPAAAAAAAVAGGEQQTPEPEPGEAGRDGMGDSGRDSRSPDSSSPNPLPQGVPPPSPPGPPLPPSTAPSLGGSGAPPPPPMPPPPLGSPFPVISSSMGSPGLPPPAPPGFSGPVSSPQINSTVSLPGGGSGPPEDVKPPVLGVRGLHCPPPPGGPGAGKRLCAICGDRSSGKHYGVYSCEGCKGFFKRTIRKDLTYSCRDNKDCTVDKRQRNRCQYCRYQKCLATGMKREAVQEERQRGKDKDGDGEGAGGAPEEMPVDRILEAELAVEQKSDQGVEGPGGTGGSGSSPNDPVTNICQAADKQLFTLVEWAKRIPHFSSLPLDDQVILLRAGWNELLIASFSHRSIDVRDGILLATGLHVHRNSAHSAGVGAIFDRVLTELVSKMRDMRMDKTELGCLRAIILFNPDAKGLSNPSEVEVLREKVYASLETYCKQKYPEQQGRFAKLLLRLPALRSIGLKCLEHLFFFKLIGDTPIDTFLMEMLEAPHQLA

The experiment addresses human Retinoid X Receptor beta (RXRb), RXRB (gene 6257) (UniProt P28702). The experiment is described as follows: ATG_RXRb_TRANS: Attagene TRANS-FACTORIAL HepG2 Assay for human Retinoid X Receptor beta (RXRb) (AID 2283013). As to the method: ATG_TRANS is a cell-based, multiplexed-readout assay that uses HepG2, a human liver cell line, with measurements taken at 24 hours after chemical dosing in a 24-well plate.ATG_RXRb_TRANS is one of 30 assay component(s) measured or calculated from the ATG_TRANS assay. It is designed to make measurements of mRNA induction, a form of inducible reporter, as detected with fluorescence intensity signals by Reverse transcription polymerase chain reaction (RT-PCR) and Capillary electrophoresis technology.Data from the assay component ATG_RXRb_TRANS was analyzed into 1 assay endpoint. This assay endpoint, ATG_RXRb_TRANS, was analyzed in the positive analysis fitting direction relative to DMSO as the negative control and baseline of activity. Using a type of inducible reporter, measures of mRNA for gain-of-signal activity can be used to understand the reporter gene at the transcription factor-level as they relate to the gene RXRB. Furthermore, this assay endpoint can be referred to as a primary readout, because this assay has produced multiple assay endpoints where this one serves a reporter gene function. To generalize the intended target to other relatable targets, this assay endpoint is annotated to the nuclear receptor intended target family, where the subfamily is non-steroidal.
Human liver HepG2 cells are transiently transfected with multiple reporter transcription units (MRTUs) in 6-well plates using FuGene 6 reagent (Roche; 3 ml FuGene/1 mg DNA). The MRTU constructs are regulated by a cis-regulating element (promoter). […] A major difference between the CIS and TRANS system is that in CIS activities of endogenous TFs are measured, whereas the TRANS assay evaluates changes in activities of exogenous, chimeric NR-Gal4 proteins. […] At the end of 24 hour incubation, total RNA was isolated using TriZol reagent (Invitrogen). The isolated RNA is then reverse-transcribed using oligo(dT) primer and Mo-MLV reverse transcriptase (Invitrogen) with DNAse I (Ambion) treatment for 30 min. The one-tenth of the produced cDNA was amplified by PCR using Taq DNA polymerase (Invitrogen) and two reporter sequence-specific primers. The PCR products were fluorescently labeled by primer extension with 6-arboxyfluorescein (6-FAM) 5'-labeled reporter sequence-specific primer (2 min at 95 C, 20 s at 68 C and 10 min at 72 C) and these products were digested with 5U of HpaI (New England Biolabs) for 2h at 37 C. The fragments were purified using Qiaquick PCR columns (Qiagen), analyzed on an ABI 3130xL genetic analyzer (Applied Biosystems) with peak positions identified by using a set of X-rhodamine (ROX)-labeled MapMarker1000 molecular weight standards (BioVentures). The raw capillary electrophoresis data was processed using Attagraph software (Attagene).
Regarding `CCCCCCC(O)CCCCCCCCCCC(=O)O` (stereo not given), the AC50 was 22.7 µM (active).
Consider `CCC(=O)O[C@@H]1C[C@H]2CC[C@]1(C)C2(C)C`, for which the compound was called inactive.
On the same count and under the same terms, the value for `C=Cc1ccc(C(C)(C)C)cc1` was “inactive”; that for `NCCNc1cccc2ccccc12` was “inactive”.
On the same count and under the same terms, the value for `CCCCOCC` was “inactive”.
On the same count and under the same terms, the value for `CCCCCCCCCCCCN1CCCCCC1=O` was “inactive”; that for `CC(=O)c1ccccn1` was “inactive”.
Regarding `CSc1c(Cl)c(Cl)c(Cl)c(Cl)c1Cl`, the AC50 was 2.96 µM (active).
`O=[N+]([O-])c1ccc(O)cc1C(F)(F)F`: the result was inactive.
Consider `CCCC(=O)OC(C)(C)Cc1ccccc1`, for which the AC50 was 63.9 µM (active).
Turning to `Clc1ccc(C(c2ccccc2Cl)C(Cl)Cl)cc1` (stereo not given), the AC50 was 9.66 µM (active).
In the case of `C1=CC2C3C=CC(C3)C2C1` (stereo not given), the result was inactive.
For the compound `Oc1ccc2cc(SSc3ccc4cc(O)ccc4c3)ccc2c1`, the compound was classed as inactive.
Consider `c1ccc(Oc2ccccc2)cc1`, for which the AC50 is 114 µM (active).
Turning to `Nc1ccccc1[N+](=O)[O-]`, the outcome was inactive.
The same measure, in the same setting: the value for `O=C(O)CNc1ccccc1` was “inactive”; that for `O=C(O)c1cccnc1C(=O)O` was “inactive”; that for `O=C(O)c1ccc(O)cc1` was “inactive”.
Take `CCC(Cl)C(Cl)C(Cl)CC(Cl)C(Cl)C(C)Cl` (stereo not given): the half-maximal activity concentration (AC50) was 16.4 µM (active).
For `CCCCCCCCCCCCS(=O)(=O)Cl`, the call was inactive.
Still for that read-out and setting: the value for `Cc1ccc(S(=O)(=O)Oc2ccc(N=Nc3ccc(-c4ccc(N=Nc5c(O)ccc6cc(S(=O)(=O)O)cc(S(=O)(=O)O)c56)c(C)c4)cc3C)cc2)cc1` was “inactive”; that for `CS(=O)(=O)c1ccc(C2=C(c3ccccc3)C(=O)OC2)cc1` was “inactive”; that for `C=Cc1ccncc1` was “inactive”.
As for `CCCCCCC(C)(C)S`, the compound was classed as inactive.
Turning to `CC1(C)CCC[C@]2(C)[C@H]3CCO[C@]3(C)CC[C@@H]12`, the call was inactive.
For the compound `C=C[Si]1(C)O[Si](C)(C=C)O[Si](C)(C=C)O[Si](C)(C=C)O1` (stereo not given), the AC50 was 8 µM (active).
Same read-out and setting: the value for `CCc1cc(Cc2cc(CC)cc(C(C)(C)C)c2O)c(O)c(C(C)(C)C)c1` was 5.71 µM (active).
Turning to `CCCCC(CC)COC(C)=O` (stereo not given), the call was inactive.
Regarding `CC(=O)NCCO`, the outcome was inactive.
The same measure, in the same setting: the value for `CC1C2CC(CC2C2CCCC(O)C2)C1(C)C` (stereo not given) was “inactive”; that for `COS(=O)(=O)O` was “inactive”; that for `C=CC(C)C#N` (stereo not given) was “inactive”.
On the same count and under the same terms, the value for `O=C(O)CCCCCCCCC(=O)O` was “inactive”.
Still for that read-out and setting: the value for `CCO/C=C1\N=C(c2ccccc2)OC1=O` was “inactive”.
As for `CCCCCCCCCC(=O)OC`, the concentration at half-maximal activity (AC50) is 47 µM (active).
On to `Cc1ccc(C)o1`, for which the result was inactive.
Same read-out and setting: the value for `COC(=O)c1ccc([N+](=O)[O-])cc1` was “inactive”; that for `CC/C=C\CC/C=C/CO` was “inactive”; that for `CCc1ccc(O)c(OC)c1` was “inactive”.
On the same count and under the same terms, the value for `O=C(CC(=O)c1ccccc1)c1ccccc1` was “inactive”.

Source of the values: PubChem BioAssay (EPA / NIEHS).
